{"source": "the supplement of paper PMC3334620", "note": "Whole data set: some 33,000 sequences, median “E-score (-0.5 to 0.5)” near -0.056, cut for the highest 2% near 0.38. For the sample, the highest values were picked, then their nearest neighbours and some sequences at random."}
{"biological_target": "Stb4 (UniProt P50104)", "sequence (P50104 whole entry, the tested form may be a part)": "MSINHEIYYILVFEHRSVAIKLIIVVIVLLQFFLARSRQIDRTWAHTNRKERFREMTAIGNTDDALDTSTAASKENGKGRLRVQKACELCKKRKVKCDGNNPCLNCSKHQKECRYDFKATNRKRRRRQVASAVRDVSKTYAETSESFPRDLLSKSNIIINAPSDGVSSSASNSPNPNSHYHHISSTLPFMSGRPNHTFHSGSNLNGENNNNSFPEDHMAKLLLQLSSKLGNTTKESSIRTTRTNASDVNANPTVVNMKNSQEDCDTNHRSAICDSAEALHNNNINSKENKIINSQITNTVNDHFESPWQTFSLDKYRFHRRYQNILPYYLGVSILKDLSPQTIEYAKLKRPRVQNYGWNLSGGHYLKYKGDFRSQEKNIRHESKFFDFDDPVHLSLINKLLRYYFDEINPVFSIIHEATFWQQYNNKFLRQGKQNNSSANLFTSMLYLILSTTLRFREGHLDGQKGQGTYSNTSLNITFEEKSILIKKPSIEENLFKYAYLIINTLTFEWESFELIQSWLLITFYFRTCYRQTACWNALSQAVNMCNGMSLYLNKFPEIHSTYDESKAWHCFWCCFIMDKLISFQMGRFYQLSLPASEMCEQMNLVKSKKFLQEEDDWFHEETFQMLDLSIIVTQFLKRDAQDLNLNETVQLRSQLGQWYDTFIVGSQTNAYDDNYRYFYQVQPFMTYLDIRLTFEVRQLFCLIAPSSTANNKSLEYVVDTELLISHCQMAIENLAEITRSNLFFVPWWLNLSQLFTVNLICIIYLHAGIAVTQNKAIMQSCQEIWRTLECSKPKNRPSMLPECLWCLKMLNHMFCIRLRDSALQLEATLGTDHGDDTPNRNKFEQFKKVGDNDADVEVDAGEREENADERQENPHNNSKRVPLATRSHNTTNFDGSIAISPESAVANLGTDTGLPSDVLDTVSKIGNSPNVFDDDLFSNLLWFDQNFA", "assay": "PBM E-score (8-mer binding enrichment) (E-score (-0.5 to 0.5)); higher = stronger / more preferred TF binding", "conditions": "protein concentration: 200 nM; construct: GST-DNA-binding domain", "description": "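Universal 'all 10-mer' protein binding microarrays (Agilent AMADID 015681) probed with GST-tagged S. cerevisiae TFs (full-length or DBD) made by in vitro transcription/translation (PURExpress), about 100-200 nM. Bound TF was detected with fluorescent anti-GST. Each ungapped 8-mer (which stands for itself and its reverse complement) is scored by the PBM enrichment score (E-score), a modified Wilcoxon-Mann-Whitney statistic from -0.5 to +0.5, computed with the Universal PBM Analysis Suite. Scale: above 0.35 generally sequence-specific binding.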"}
{"sequence": "AGATTCCC", "PBM E-score": 0.127}
{"sequence": "GGCCGAGA", "PBM E-score": 0.347}
{"sequence": "CTCCGGAG", "PBM E-score": 0.304}
{"sequence": "GCCGAGCA", "PBM E-score": 0.357}
{"sequence": "CAATGCCA", "PBM E-score": -0.241}
{"sequence": "GCGGATGA", "PBM E-score": 0.304}
{"sequence": "CGGAATAA", "PBM E-score": 0.384}
{"sequence": "TCTCCGCA", "PBM E-score": 0.147}
{"sequence": "AGGAACTC", "PBM E-score": -0.0879}
{"sequence": "GGGTCGAA", "PBM E-score": 0.0324}
{"sequence": "CGTTTATA", "PBM E-score": -0.0024}
{"sequence": "AGCGAAAT", "PBM E-score": 0.0212}
{"sequence": "GGCTCGAA", "PBM E-score": -0.0314}
{"sequence": "GTGACCAA", "PBM E-score": -0.203}
{"sequence": "AATTTCCC", "PBM E-score": 0.142}
{"sequence": "CTAGCCCC", "PBM E-score": -0.0513}
{"sequence": "ATCGGCCG", "PBM E-score": 0.305}
{"sequence": "CGATCCTA", "PBM E-score": -0.0737}
{"sequence": "CTGCTAAC", "PBM E-score": -0.0715}
{"sequence": "AGTCGGAA", "PBM E-score": 0.451}
{"sequence": "GGAGCCGA", "PBM E-score": 0.379}
{"sequence": "ACAACCTC", "PBM E-score": -0.114}
{"sequence": "AGAGCCTG", "PBM E-score": -0.237}
{"sequence": "GTCGGAAA", "PBM E-score": 0.453}
{"sequence": "CACGAGGC", "PBM E-score": -0.131}
{"sequence": "AATATCCC", "PBM E-score": 0.247}
{"sequence": "ACTAGGAC", "PBM E-score": -0.0716}
{"sequence": "GGGGCCGA", "PBM E-score": 0.174}
{"sequence": "TCGCCGAA", "PBM E-score": 0.32}
{"sequence": "CTCTACTC", "PBM E-score": -0.106}
{"sequence": "CTCGAATA", "PBM E-score": 0.0163}
{"sequence": "AGGAAGCC", "PBM E-score": 0.0867}
{"sequence": "GAGTCAAC", "PBM E-score": 0.0604}
{"sequence": "GGATCGGA", "PBM E-score": 0.402}
{"sequence": "ATGACGGA", "PBM E-score": 0.217}
{"sequence": "AGTGCACC", "PBM E-score": 0.0754}
{"sequence": "GCGGGGGA", "PBM E-score": 0.0109}
{"sequence": "AATGCCGT", "PBM E-score": 0.277}
{"sequence": "AATCGGCT", "PBM E-score": 0.344}
{"sequence": "AATTCGAA", "PBM E-score": -0.191}
{"sequence": "AGTAAAAC", "PBM E-score": -0.181}
{"sequence": "CGTATTGA", "PBM E-score": -0.271}
{"sequence": "ATTCCGTG", "PBM E-score": 0.363}
{"sequence": "GACCTTAA", "PBM E-score": -0.145}
{"sequence": "ACAGCCGG", "PBM E-score": 0.35}
{"sequence": "CCCGAAAA", "PBM E-score": 0.428}
{"sequence": "CCGAACAC", "PBM E-score": 0.372}
{"sequence": "AGTTTCCG", "PBM E-score": 0.437}
{"sequence": "GGGAGACA", "PBM E-score": 0.146}
{"sequence": "ATTGCCGC", "PBM E-score": 0.121}
{"sequence": "CCGAACCG", "PBM E-score": 0.447}
{"sequence": "ATTATGGG", "PBM E-score": -0.0331}
{"sequence": "AAATCCGG", "PBM E-score": 0.332}
{"sequence": "AAACCCGT", "PBM E-score": -0.00663}
{"sequence": "GGCAGGCA", "PBM E-score": 0.0342}
{"sequence": "ACCACCCT", "PBM E-score": -0.162}
{"sequence": "CGGGGCCA", "PBM E-score": 0.22}
{"sequence": "AGAGCTCT", "PBM E-score": -0.0781}
{"sequence": "CCGAATTA", "PBM E-score": 0.363}
{"sequence": "CATCTCGC", "PBM E-score": -0.0526}
{"sequence": "TCGGATCA", "PBM E-score": 0.46}
{"sequence": "TATGCCGA", "PBM E-score": 0.411}
{"sequence": "AACTTGGG", "PBM E-score": 0.0814}
{"sequence": "TCGAGGAA", "PBM E-score": -0.13}
{"sequence": "GCACCATA", "PBM E-score": -0.021}
{"sequence": "AATGCGAA", "PBM E-score": 0.0466}
{"sequence": "AGCATTTC", "PBM E-score": -0.0674}
{"sequence": "GAGGTTCA", "PBM E-score": 0.012}
{"sequence": "CTGAAGTC", "PBM E-score": 0.0307}
{"sequence": "AACGGATA", "PBM E-score": 0.439}
{"sequence": "AGGTTCCA", "PBM E-score": 0.0324}
{"sequence": "AGCGATAT", "PBM E-score": -0.172}
{"sequence": "GAGGAGGA", "PBM E-score": -0.152}
{"sequence": "TCCGAGAA", "PBM E-score": 0.455}
{"sequence": "CTCTTTGA", "PBM E-score": -0.285}
{"sequence": "AATCCGAA", "PBM E-score": 0.42}
{"sequence": "ACGACGCG", "PBM E-score": -0.0636}
{"sequence": "ATCTATGG", "PBM E-score": -0.184}
{"sequence": "ATTAACCG", "PBM E-score": 0.413}
{"sequence": "CTCCGTGC", "PBM E-score": 0.217}
{"sequence": "GCGCCGAC", "PBM E-score": 0.195}
{"sequence": "CCGAGCCA", "PBM E-score": 0.407}
{"sequence": "CACTCGAA", "PBM E-score": -0.267}
{"sequence": "TGCGGAAA", "PBM E-score": 0.299}
{"sequence": "TACCCGAA", "PBM E-score": 0.476}
{"sequence": "CTTTCGAA", "PBM E-score": -0.204}
{"sequence": "AATGGAAA", "PBM E-score": 0.0387}
{"sequence": "CACGAAAG", "PBM E-score": -0.148}
{"sequence": "ATCGGGCA", "PBM E-score": 0.125}
{"sequence": "ATCAGCAC", "PBM E-score": -0.139}
{"sequence": "CGGGCCCA", "PBM E-score": 0.11}
{"sequence": "ATAACCGG", "PBM E-score": 0.281}
{"sequence": "TATAGCCA", "PBM E-score": -0.113}
{"sequence": "CCGGAAAG", "PBM E-score": 0.366}
{"sequence": "AACTAAGT", "PBM E-score": -0.0531}
{"sequence": "TAGGAAGA", "PBM E-score": -0.21}
{"sequence": "CTTACCGA", "PBM E-score": 0.393}
{"sequence": "GCGACCCA", "PBM E-score": -0.00585}
{"sequence": "CGACCCTA", "PBM E-score": 0.0884}
{"sequence": "CATCGGTA", "PBM E-score": 0.345}
{"sequence": "ACGTTTGC", "PBM E-score": -0.11}
{"sequence": "CTCCGAGC", "PBM E-score": 0.428}
{"sequence": "AGGAACTG", "PBM E-score": -0.148}
{"sequence": "ACGAGTAC", "PBM E-score": -0.106}
{"sequence": "TGGCCGAA", "PBM E-score": 0.251}
{"sequence": "ACCAAGAA", "PBM E-score": -0.0301}
{"sequence": "GCTTCGCA", "PBM E-score": -0.173}
{"sequence": "CGTCGGTA", "PBM E-score": 0.294}
{"sequence": "ATCCGGAG", "PBM E-score": 0.385}
{"sequence": "ATAGCCGC", "PBM E-score": 0.236}
{"sequence": "ACTAGGGG", "PBM E-score": -0.0854}
{"sequence": "CGAACGAG", "PBM E-score": 0.0473}
{"sequence": "CCAGATAC", "PBM E-score": -0.122}
{"sequence": "CATCCGTC", "PBM E-score": 0.308}
{"sequence": "AAGATCCG", "PBM E-score": 0.41}
{"sequence": "ATTTGGGG", "PBM E-score": -0.0633}
{"sequence": "AACTTCGC", "PBM E-score": -0.041}
{"sequence": "CCCTAAGG", "PBM E-score": -0.232}
{"sequence": "TCCGGAGA", "PBM E-score": 0.335}
{"sequence": "CTCGGGCA", "PBM E-score": 0.325}
{"sequence": "ATCTGCAT", "PBM E-score": -0.071}
{"sequence": "GTTATCCA", "PBM E-score": 0.0169}
{"sequence": "AACCCGGA", "PBM E-score": 0.375}
{"sequence": "ACAGGTGG", "PBM E-score": -0.226}
{"sequence": "CACCGGAG", "PBM E-score": 0.125}
{"sequence": "ATCTCGCC", "PBM E-score": 0.0501}
{"sequence": "ACGGATAA", "PBM E-score": 0.416}
{"sequence": "CATTCTTC", "PBM E-score": -0.0802}
{"sequence": "GTCCTGAA", "PBM E-score": -0.197}
{"sequence": "GCAAAAAC", "PBM E-score": -0.0252}
{"sequence": "AGACGAAG", "PBM E-score": -0.0901}
{"sequence": "GTGTGAAC", "PBM E-score": 0.0138}
{"sequence": "CCGAACAA", "PBM E-score": 0.425}
{"sequence": "CCTCCCCA", "PBM E-score": -0.0256}
{"sequence": "GGCACAAA", "PBM E-score": 0.104}
{"sequence": "ATATCCAG", "PBM E-score": -0.114}
{"sequence": "CGGTAAAA", "PBM E-score": 0.346}
{"sequence": "CATCTCGG", "PBM E-score": 0.458}
{"sequence": "GCGTCGAA", "PBM E-score": -0.0895}
{"sequence": "GGAGTGTA", "PBM E-score": 0.0839}
{"sequence": "ACAAGGCT", "PBM E-score": -0.138}
{"sequence": "CTCTCGGA", "PBM E-score": 0.452}
{"sequence": "ATATCCCG", "PBM E-score": 0.306}
{"sequence": "ATGCCGAC", "PBM E-score": 0.333}
{"sequence": "GCCCGAGC", "PBM E-score": 0.316}
{"sequence": "AAAAAGGT", "PBM E-score": -0.106}
{"sequence": "AACTTCGT", "PBM E-score": -0.177}
{"sequence": "CATCCGCG", "PBM E-score": 0.285}
{"sequence": "TGCCACCA", "PBM E-score": -0.374}
{"sequence": "TACTCAAA", "PBM E-score": -0.108}
{"sequence": "ATGTGCCC", "PBM E-score": -0.048}
{"sequence": "GCATCTCA", "PBM E-score": -0.222}
{"sequence": "CTTCGGCA", "PBM E-score": 0.443}
{"sequence": "TCCAACCA", "PBM E-score": -0.117}
{"sequence": "ACATCACC", "PBM E-score": 0.0212}
{"sequence": "GTCAGCTA", "PBM E-score": -0.259}
{"sequence": "AGGAATCA", "PBM E-score": -0.00647}
{"sequence": "AACCGGAG", "PBM E-score": 0.23}
{"sequence": "CGGAAGGC", "PBM E-score": 0.373}
{"sequence": "AGTTCCCA", "PBM E-score": -0.0388}
{"sequence": "TCGGCAAA", "PBM E-score": 0.41}
{"sequence": "GTCCGATA", "PBM E-score": 0.22}
{"sequence": "CCGAGGGC", "PBM E-score": 0.431}
{"sequence": "AAACCATA", "PBM E-score": -0.0199}
{"sequence": "GCCCCGGA", "PBM E-score": 0.385}
{"sequence": "CCGAGGAA", "PBM E-score": 0.387}
{"sequence": "GCCGAAAC", "PBM E-score": 0.397}
{"sequence": "AAGGATAC", "PBM E-score": -0.152}
{"sequence": "GACCGAGA", "PBM E-score": 0.339}
{"sequence": "CACGGCAA", "PBM E-score": 0.199}
{"sequence": "AGTTCCAA", "PBM E-score": 0.012}
{"sequence": "CCCGAAAG", "PBM E-score": 0.393}
